# According to PMC5540273 (PLoS ONE, 2017):
# How the values were obtained:
# Conditions in all cases: concentration: 1 μM, replicates: in singlicate; n = 1
# STK16 = system: STK16
# STK33 = system: STK33
# STK35 = system: STK35
# STK36 = system: STK36
# STK39 = system: STK39
# SYK = system: SYK
# SgK110 = system: SgK110
# TAK1 = system: T1, TAK1
# T1 construct: gene MAP3K7
# TAOK1 = system: TAOK1
# TAOK2 = system: TAOK2
# TAOK3 = system: TAOK3
# TBK1 = system: TBK1
# TEC = system: TEC
# TESK1 = system: TESK1
# TGFBR1 = system: TGFBR1
# TGFBR2 = system: TGFBR2
# TIE1 = system: TIE1
# TIE2 = system: T2, TIE2
# T2 construct: gene TEK
# TLK1 = system: TLK1
# TLK2 = system: TLK2
# 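Further: KINOMEscan kinase panel screen.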
Structure (SMILES),%Inh (STK16) [%],%Inh (STK33) [%],%Inh (STK35) [%],%Inh (STK36) [%],%Inh (STK39) [%],%Inh (SYK) [%],%Inh (SgK110) [%],%Inh (TAK1) [%],%Inh (TAOK1) [%],%Inh (TAOK2) [%],%Inh (TAOK3) [%],%Inh (TBK1) [%],%Inh (TEC) [%],%Inh (TESK1) [%],%Inh (TGFBR1) [%],%Inh (TGFBR2) [%],%Inh (TIE1) [%],%Inh (TIE2) [%],%Inh (TLK1) [%],%Inh (TLK2) [%]
Cc1ccc(C(=O)Nc2ccc(Nc3ccnc4cc(-c5ccccn5)ccc34)cc2O)cc1.Cl [GW440146],22,0,0,0,0,21,0,0,0,0,0,0,13,13,3,26,19,0,0,0
COc1ccc(CNC(=O)NC2CCN(c3ccnc(Nc4cc(OC)c(OC)c(OC)c4)n3)C2)cc1 (stereo not drawn) [GSK1379748],54,0,0,0,1,21,0,0,0,0,0,15,0,2,0,0,20,0,9,0
Cn1ccc2ncnc(Oc3cccc(C(=O)Nc4ccccc4)c3)c21,0,7,0,0,0,2,0,13,0,0,0,0,11,0,8,0,0,0,5,7
COc1cccc(NC(=O)NC2CCN(c3ccnc(Nc4ccc(F)cc4)n3)C2)c1 (stereo not drawn) [GSK1379721],16,0,0,0,9,0,0,0,0,0,2,16,0,32,15,0,0,0,6,4
C[C@@H]1CCCCN1c1cc(-c2ccc3c(N)n[nH]c3c2)nc(N)n1 [GSK2258759],19,0,0,0,0,10,0,0,0,0,0,24,0,0,–,0,0,0,23,4
